Laboratory results: PubChem BioAssay AID1159580 (chemical genetic matrix, 2015)
Among all 5,500 compounds or so, about 2,000 (36%) were called active. Another 18% or so got no clear call; they are omitted. Rule as the data show it: active = normalized growth mostly below about 0.91 (no sharp cut-off); inconclusive = no clear call, values can overlap the other calls; inactive = mostly above about 0.92. The list shows a part of the results.

Test: chemical genetic growth profiling, strain panel (AID 1159580);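 also: tested at 20 µM; growth read once vehicle control cultures reached saturation at 30 °C; 1 = growth at the plate median or of vehicle wells; lower values mean less growth of the strain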
Details: S. cerevisiae deletion strains, growth OD

Measured: normalized growth

C[C@@]1(C2CCCC2)Cc2cc(OCC(=O)O)c(Cl)c(Cl)c2C1=O
inactive: locus YAL040C, strain CLN3, hits give low values 1 | locus YCL061C, strain MRC1 (second series), hits give low values 1.01 | locus YDR363W, strain ESC2, hits give low values 1.01 | locus YER002W, strain NOP16, hits give low values 1 | locus YMR307W, strain GAS1, hits give low values 1.01 | locus YNL128W, strain TEP1, hits give low values 1 | locus YNL175C, strain NOP13, hits give low values 1 | locus YNL197C, strain WHI3, hits give low values 1 | locus YNL224C, strain SQS1, hits give low values 1 | locus YNL322C, strain KRE1, hits give low values 1 | locus YOR083W, strain WHI5 (second series), hits give low values 1.01 | locus YPL055C, strain LGE1, hits give low values 1.01 | locus YPL241C, strain CIN2, hits give low values 1.01
